Reference: PubChem BioAssay (Tox21)
“And” between values parts separate entries of the source, which are not always exact repeats. Equal values may be shown once. Results filed as inconclusive are left out. Where a call stands in place of a potency, no number is given. A structure can be active in one record and inactive in another. The source made the active and inactive calls. Unless noted, the call rests on the fitted dose curve.

Columns and labels:
[1] = Nuclear factor erythroid 2-related factor 2/antioxidant responsive element (Nrf2/ARE) small molecule agonists: qHTS cell viability counter screen in human keratinocytes (AID 1919968; active means well fitted curve in the direction sought with a large enough effect in the repeat runs; an effect the other way counts as inactive or inconclusive; further: nearly all actives have a fitted effect of over 55% in size)
In short: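 Cells of the KeratinoSens line were plated at 1,500 per well and left for 5 h before compound transfer from DMSO stocks. After a 23 h incubation (37 C, 5% CO2), CellTiter-Fluor was added. Signal was taken as fluorescence intensity 1 h later.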

[2] = Nuclear factor erythroid 2-related factor 2/antioxidant responsive element (Nrf2/ARE) small molecule agonists: luciferase reporter gene qHTS assay in human keratinocytes (AID 1919969); further: nearly all actives have a fitted effect of over 35% in size
[3] = molecular target: Gonadotropin-releasing hormone receptor (Homo sapiens) (UniProt P30968); assay: Human gonadotropin-releasing hormone receptor (GnRHR) small molecule agonists, calcium flux assay in GnRHR-HEK293 cells (AID 1920063); further: nearly all actives have a fitted effect of over 35% in size
In short: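 Compounds dissolved in DMSO are pin-transferred onto dye-loaded GnRHR-HEK293 cells, which were seeded 18 h before at 37 C/5% CO2. Calcium signal is read as fluorescence intensity at 1 s intervals for 3 min.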

[4] = molecular target: KiSS-1 receptor (Homo sapiens) (UniProt Q969F8); assay: Human kisspeptin (KISS1R) small molecule agonists, calcium flux assay in KISS1R-HEK293 cells (AID 1920064; active means well fitted curve in the direction sought with a large enough effect in the repeat runs; an effect the other way counts as inactive or inconclusive)
In short: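 Cell line: HEK293, stable human KISS1R. Dye loading 1 h at 37 C after 18 h culture. Read: kinetic fluorescence, 480/540 nm, 3 min at 1 s intervals.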

[5] = G protein-coupled receptor (GPCR) small molecule agonists, calcium flux assay: HEK293 wild type cell line counter screen (AID 1920065)
In short: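 Tox21 10K compounds, 15 concentrations each in triplicate, pin-transferred in DMSO onto dye-loaded cells; kinetic read at 480/540 nm for 3 min, 1 s intervals.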

[6] = p53 small molecule agonists, cell-based qHTS assay with human liver microsomes: qHTS cell viability counter screen (AID 1963579); further: nearly all actives have a fitted effect of over 45% in size
In short: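 Seed p53RE-bla cells at 4,000 per well; incubate 5 h at 37 C; add compound, human liver microsomes and NADPH; incubate 16 h at 37 C; add CellTiter-Glo; after 30 min at room temperature, read luminescence.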

[7] = p53 small molecule agonists, cell-based qHTS assay with rat liver microsomes: qHTS cell viability counter screen (AID 1963580); further: nearly all actives have a fitted effect of over 45% in size
In short: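 After the beta-lactamase ratio was read, CellTiter-Glo was added to the same wells and luminescence measured at 30 min; cells had been treated 16 h at 37 C with compounds, rat liver microsomes and NADPH (0.5 mg/mL final each).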

[8] = p53 small molecule agonists, cell-based qHTS assay: qHTS cell viability counter screen (AID 1963581); further: nearly all actives have a fitted effect of over 45% in size; further: potency means the concentration at half of the fitted maximal effect
In short: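 ATP content measured by luminescence in HCT-116 p53RE-bla cells treated 16 h at 37 C, same wells as the reporter screen.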

[9] = molecular target: 5-hydroxytryptamine receptor 2A (Homo sapiens) (UniProt P28223); assay: 5-hydroxytryptamine receptor 2A (HTR2A) small molecule antagonists, cell-based qHTS assay (AID 1963586); further: nearly all actives have a fitted effect of over 45% in size; further: potency means the concentration at half of the fitted maximal effect
In short: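 CHO cells stably expressing human HTR2A were plated for 18 h at 37 C, then loaded with calcium dye for 1 h. Compounds were preincubated 5 min at room temperature before DOI (4 nM solution) was added. Kinetic fluorescence was read for 3 min.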

[10] = molecular target: 5-hydroxytryptamine receptor 2A (Homo sapiens) (UniProt P28223); assay: 5-hydroxytryptamine receptor 2A (HTR2A) small molecule agonists, cell-based qHTS assay (AID 1963587); further: nearly all actives have a fitted effect of over 30% in size; further: potency means the concentration at half of the fitted maximal effect
In short: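 CHO cells stably expressing human HTR2A, plated 18 h, loaded with calcium dye 1 h at 37 C. Agonist mode: compounds added and intracellular calcium fluorescence recorded kinetically for 2 min at 1 sec intervals.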

[11] = molecular target: Muscarinic acetylcholine receptor M1 (Homo sapiens) (UniProt P11229); assay: Cholinergic receptor muscarinic 1 (CHRM1) small molecule antagonists, cell-based qHTS assay (AID 1963588); further: nearly all actives have a fitted effect of over 40% in size; further: potency means the concentration at half of the fitted maximal effect
In short: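 Compounds were tested at 15 concentrations in three independent runs. Dye-loaded CHRM1-CHO cells were exposed 5 min at room temperature before stimulation by acetylcholine added at 50nM. Intracellular calcium was read kinetically on FDSS for 3 min.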

[12] = molecular target: Muscarinic acetylcholine receptor M1 (Homo sapiens) (UniProt P11229); assay: Cholinergic receptor muscarinic 1 (CHRM1) small molecule agonists, cell-based qHTS assay (AID 1963589); further: nearly all actives have a fitted effect of over 35% in size
In short: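 Homogeneous fluorescence calcium flux, agonist mode. Human M1-expressing CHO cells; compound dosed at 15 concentrations, three independent runs; signal sampled every 1 sec.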

[13] = cAMP Responsive Elements (CRE) small molecule agonists, cell-based qHTS assay (AID 1963590)
In short: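 HEK 293T cells stably bearing CRE-bla were plated at 2,000 cells per well and rested 18 h. Compounds, positive controls or DMSO were added for 3 h at 37 C. LiveBLAzer B/G substrate was then loaded for 2 h at room temperature.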

[14] = cAMP Responsive Elements (CRE) small molecule antagonists, cell-based qHTS assay (AID 1963591; active means well fitted inhibition curve with a large enough effect in the signal ratio in the repeat runs, not every such curve was filed as active; the % refers to the signal ratio)
In short: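 First, CRE-bla HEK293T cells settled 18 h at 37 C. Next, compound and 0.25 uM final NKH477 were applied for 3 h. Last, LiveBLAzer B/G substrate was loaded for 2 h at room temperature.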

[15] = molecular target: Beta-2 adrenergic receptor (Homo sapiens) (UniProt P07550); assay: Adrenergic beta2 receptor (ADRB2) small molecule antagonists, cell-based qHTS assay (AID 1963592); further: series mostly up to about 92 µM; nearly all actives have a fitted effect of over 50% in size
In short: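 Assay format: CHO-ADRB2 cells, 18-20hr seeding at 37C/5% CO2, then compound plus 1nM isoproterenol agonist mix for 0.5hr RT. Homogeneous time-resolved fluorescence cAMP detection after 1hr, expressed as 665/615 nm ratio.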

[16] = molecular target: Beta-2 adrenergic receptor (Homo sapiens) (UniProt P07550); assay: Adrenergic beta2 receptor (ADRB2) small molecule agonists, cell-based qHTS assay (AID 1963593);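 further: CHO cells stably overexpressing human ADRB2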
In short: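 CHO cells stably over-expressing ADRB2 were plated overnight at 37C, then dosed with compounds plus a stimulation mix containing 100uM IBMX and 25uM Ro-20-1724 for 0.5hr at room temperature. cAMP was measured by HTRF competition, 1hr.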

[17] = molecular target: D(2) dopamine receptor (Homo sapiens) (UniProt P14416); assay: Dopamine D2 receptor (DRD2) small molecule agonists, cell-based qHTS assay (AID 1963594); further: nearly all actives have a fitted effect of over 35% in size
In short: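 HEK293 cells stably expressing human DRD2, pre-treated with PDE inhibitor Ro20-1724 (0.1 mM final) and compound 10 min at room temperature, then stimulated with NKH477 (200nM […]) for 30 min. cAMP read by HTRF (665/620 nm).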

[18] = molecular target: D(2) dopamine receptor (Homo sapiens) (UniProt P14416); assay: Dopamine D2 receptor (DRD2) small molecule antagonists, cell-based qHTS assay (AID 1963595; active means well fitted inhibition curve with a large enough effect in the signal ratio in the repeat runs, with a control signal flat; the % refers to the signal ratio)
In short: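 Stable D2 receptor HEK293 line, 24 h after seeding. Compound preincubated 10 min, then quinpirole (12 nM) with forskolin analogue NKH477 (200 nM), 30 min, room temperature. Detection by time-resolved FRET of cAMP.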

[19] = p53 small molecule agonists, cell-based qHTS assay (AID 1963582; active means well fitted activation curve with a large enough effect in the signal ratio in the repeat runs, not every such curve was filed as active; the % refers to the signal ratio)
In short: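 16 h compound exposure (37 C) of p53 response element–bla cells, preceded by 5 h recovery at 37 C/5% CO2; read-out via LiveBLAzer B/G FRET substrate, 2 h RT, fluorescence intensity.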

5-hydroxytryptamine receptor 2A (Homo sapiens), sequence (P28223 whole entry, looked up): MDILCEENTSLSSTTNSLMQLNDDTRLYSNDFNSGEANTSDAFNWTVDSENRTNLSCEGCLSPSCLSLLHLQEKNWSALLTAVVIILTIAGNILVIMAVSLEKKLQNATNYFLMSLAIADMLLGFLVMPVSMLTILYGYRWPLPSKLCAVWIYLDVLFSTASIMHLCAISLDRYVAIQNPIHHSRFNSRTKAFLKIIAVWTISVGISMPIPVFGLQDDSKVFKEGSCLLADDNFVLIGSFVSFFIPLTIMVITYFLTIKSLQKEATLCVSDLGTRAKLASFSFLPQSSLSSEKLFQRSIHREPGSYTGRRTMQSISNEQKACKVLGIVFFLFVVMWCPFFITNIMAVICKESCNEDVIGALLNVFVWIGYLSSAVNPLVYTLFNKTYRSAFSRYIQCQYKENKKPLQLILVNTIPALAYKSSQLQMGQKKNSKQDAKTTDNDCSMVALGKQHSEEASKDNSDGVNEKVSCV
Muscarinic acetylcholine receptor M1 (Homo sapiens), sequence (P11229 whole entry, looked up): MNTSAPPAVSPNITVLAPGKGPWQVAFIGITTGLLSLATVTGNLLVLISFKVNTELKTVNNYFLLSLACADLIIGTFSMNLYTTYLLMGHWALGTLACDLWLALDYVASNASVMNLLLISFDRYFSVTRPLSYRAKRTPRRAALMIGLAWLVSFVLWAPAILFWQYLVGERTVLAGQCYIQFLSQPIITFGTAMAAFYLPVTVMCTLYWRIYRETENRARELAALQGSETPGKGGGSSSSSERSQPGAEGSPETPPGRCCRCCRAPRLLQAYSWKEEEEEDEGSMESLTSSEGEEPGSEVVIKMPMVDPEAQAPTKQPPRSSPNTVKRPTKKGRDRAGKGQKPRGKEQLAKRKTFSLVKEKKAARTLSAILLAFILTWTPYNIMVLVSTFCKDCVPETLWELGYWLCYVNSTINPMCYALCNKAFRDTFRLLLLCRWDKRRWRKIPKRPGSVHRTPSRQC
KiSS-1 receptor (Homo sapiens), sequence (Q969F8 whole entry, looked up): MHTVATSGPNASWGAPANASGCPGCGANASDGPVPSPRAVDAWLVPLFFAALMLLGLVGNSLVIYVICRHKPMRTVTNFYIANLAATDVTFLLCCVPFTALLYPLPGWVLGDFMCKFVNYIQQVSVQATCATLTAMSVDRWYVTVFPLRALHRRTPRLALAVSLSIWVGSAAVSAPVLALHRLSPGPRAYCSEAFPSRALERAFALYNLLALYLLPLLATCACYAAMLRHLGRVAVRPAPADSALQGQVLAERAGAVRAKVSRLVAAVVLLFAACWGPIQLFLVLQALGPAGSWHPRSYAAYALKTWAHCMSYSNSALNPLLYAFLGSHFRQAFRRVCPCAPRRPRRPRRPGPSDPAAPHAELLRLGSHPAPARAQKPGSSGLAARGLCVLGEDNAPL
D(2) dopamine receptor (Homo sapiens), sequence (P14416 whole entry, looked up): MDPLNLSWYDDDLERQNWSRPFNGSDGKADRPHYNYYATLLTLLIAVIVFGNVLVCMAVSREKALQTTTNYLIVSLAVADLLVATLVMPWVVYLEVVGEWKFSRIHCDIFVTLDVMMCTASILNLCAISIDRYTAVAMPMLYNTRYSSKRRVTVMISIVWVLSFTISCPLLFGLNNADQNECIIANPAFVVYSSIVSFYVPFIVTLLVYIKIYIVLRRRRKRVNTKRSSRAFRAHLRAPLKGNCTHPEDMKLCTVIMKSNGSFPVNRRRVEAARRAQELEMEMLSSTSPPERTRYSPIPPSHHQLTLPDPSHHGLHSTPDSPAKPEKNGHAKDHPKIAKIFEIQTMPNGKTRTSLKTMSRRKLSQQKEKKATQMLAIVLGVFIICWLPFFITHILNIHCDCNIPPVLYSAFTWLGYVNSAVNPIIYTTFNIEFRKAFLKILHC
Gonadotropin-releasing hormone receptor (Homo sapiens), sequence (P30968 whole entry, looked up): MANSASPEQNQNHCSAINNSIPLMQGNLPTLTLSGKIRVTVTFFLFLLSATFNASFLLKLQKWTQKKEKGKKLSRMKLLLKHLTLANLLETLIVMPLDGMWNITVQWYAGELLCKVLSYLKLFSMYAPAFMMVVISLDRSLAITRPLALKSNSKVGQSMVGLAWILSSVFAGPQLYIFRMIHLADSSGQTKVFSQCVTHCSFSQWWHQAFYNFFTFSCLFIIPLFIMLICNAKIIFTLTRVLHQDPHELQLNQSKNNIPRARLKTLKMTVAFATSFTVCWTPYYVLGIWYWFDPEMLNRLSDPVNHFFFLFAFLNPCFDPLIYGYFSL
Beta-2 adrenergic receptor (Homo sapiens), sequence (P07550 whole entry, looked up): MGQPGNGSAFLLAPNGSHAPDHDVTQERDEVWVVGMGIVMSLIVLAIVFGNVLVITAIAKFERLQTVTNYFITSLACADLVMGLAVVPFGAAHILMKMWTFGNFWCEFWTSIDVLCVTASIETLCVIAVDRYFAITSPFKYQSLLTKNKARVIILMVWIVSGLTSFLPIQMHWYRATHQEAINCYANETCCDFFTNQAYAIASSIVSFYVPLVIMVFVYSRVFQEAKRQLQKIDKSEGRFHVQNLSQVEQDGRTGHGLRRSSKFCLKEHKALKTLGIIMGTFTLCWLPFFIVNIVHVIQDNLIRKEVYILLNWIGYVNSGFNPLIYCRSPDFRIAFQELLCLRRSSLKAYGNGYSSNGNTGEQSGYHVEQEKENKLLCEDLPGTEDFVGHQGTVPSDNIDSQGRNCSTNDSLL

| Compound | Potency [1] | Potency [2] | Potency [3] | Potency [4] | Potency [5] | Potency [6] | Potency [7] | Potency [8] | Potency [9] | Potency [10] | Potency [11] | Potency [12] | Potency [13] | Potency [14] | Potency [15] | Potency [16] | Potency [17] | Potency [18] | Potency [19] |
| --- | --- | --- | --- | --- | --- | --- | --- | --- | --- | --- | --- | --- | --- | --- | --- | --- | --- | --- | --- |
| Cc1cccc(C)c1 | inactive | inactive | inactive | inactive | inactive | inactive | inactive | inactive | inactive | inactive | inactive | inactive | inactive | inactive | inactive | inactive | inactive | inactive | – |
| C=C(C)C(=O)OCC(C)O (centres undefined) | inactive | inactive | inactive | inactive | inactive | inactive | inactive | inactive | inactive | inactive | inactive | inactive | inactive | inactive | inactive | inactive | inactive | inactive | – |
| CC(=O)Nc1ccccc1 | inactive | inactive | inactive | inactive | inactive | inactive | inactive | inactive | inactive | inactive | inactive | inactive | inactive | inactive | inactive | inactive | inactive | – | – |
| CC1=CCC2CC1C2(C)C (centres undefined) | inactive | inactive | inactive | inactive | inactive | inactive | inactive | inactive | inactive | inactive | inactive | inactive | inactive | inactive | inactive | inactive | inactive | inactive | – |
| Cc1ccc(N)c([N+](=O)[O-])c1 | inactive | inactive | inactive | inactive | inactive | inactive | inactive | inactive | – | inactive | inactive | inactive | inactive | inactive | inactive | inactive | inactive | – | – |
| NC=O | inactive | inactive | inactive | inactive | inactive | inactive | inactive | inactive | – | inactive | inactive | inactive | inactive | inactive | inactive | – | inactive | inactive | – |
| O=C(O)C(=O)O | inactive | inactive | inactive | inactive | inactive | inactive | inactive | inactive | inactive | inactive | inactive | – | inactive | inactive | inactive | – | inactive | inactive | – |
| CC1(C)OC[C@@H]2O[C@@]3(C(=O)O)OC(C)(C)O[C@H]3[C@@H]2O1 | inactive | inactive | inactive | inactive | inactive | inactive | inactive | inactive | inactive | inactive | inactive | inactive | inactive | inactive | inactive | inactive | inactive | inactive | – |
| O=C(c1ccccc1)C(O)c1ccccc1 (centres undefined) | inactive | inactive | inactive | inactive | inactive | inactive | inactive | inactive | inactive and 729 nM (active) | inactive | inactive | inactive | inactive | inactive | inactive | inactive | inactive | inactive | – |
| C/C=C/c1ccc(OC)cc1 | inactive | inactive | inactive | inactive | inactive | inactive | inactive | inactive | inactive | inactive | inactive | inactive | – | inactive | inactive | inactive | inactive | inactive | – |
| CC(=O)CCC(=O)O | inactive | inactive | inactive | inactive | inactive | inactive | inactive | inactive | inactive | inactive | inactive | inactive | inactive | inactive | inactive | inactive | inactive | inactive | – |
| O=C1NC(=O)C(c2ccccc2)(c2ccccc2)N1 | inactive | inactive | inactive | inactive | inactive | inactive | inactive | inactive | – | – | – | – | inactive | inactive | inactive | inactive | – | inactive | – |
| CC(=O)/C=C/C1=C(C)CCCC1(C)C | inactive | inactive | inactive | inactive | inactive | inactive | inactive | inactive | inactive | inactive | inactive | – | inactive | inactive | inactive | inactive | inactive | inactive | – |
| NC1CCCCC1 | inactive | inactive | inactive | inactive | inactive | inactive | inactive | inactive | inactive | 1.96 µM (active) and inactive | inactive and 4.7 nM (active) | inactive | inactive | inactive | inactive | inactive | inactive | inactive | – |
| Clc1cc(Cl)c(Cl)cc1Cl | inactive | inactive | inactive | inactive | inactive | inactive | inactive | inactive and 16.2 µM (active) | inactive | inactive | inactive | inactive | inactive | inactive | inactive | inactive | inactive | inactive | inactive |
| CC1=CC2C3CC(C=C3C)C2C1 (centres undefined) | inactive | inactive | inactive | inactive | inactive | inactive | inactive | inactive | inactive | inactive | inactive | inactive | inactive | inactive | inactive | – | inactive | inactive | – |
